# TcdB GH inh: blocks C. difficile toxin B glycohydrolase activity. inhibition, % at 9.99 µM. P18177. hit rate 0.24% among 350,000. AID 652162. TcdB glycohydrolase enzymatic assay, plate reader; in the data active = inhibition above about 10%
# Y pestis TopoI: inhibitors of Yersinia pestis topoisomerase I | Y. pestis Topo-I cleavage product accumulation, plate reader | activity, % at 10 µM | hit rate 0.064% among 360,000; in the data active = activity above about 50%, passing the limit was not always enough
# PrPC TRFRET: cell surface PrPC inhibition, primary TR-FRET screen | P04156 | TR-FRET read-out | inhibition, % at 13.8 µM | hit rate 0.43% among 370,000; in the data active = inhibition above about 24%; note: 0% = median of the test wells and 100% = reference compound wells
# GDH-TPI inh: GDH-TPI coupled enzyme inhibition counter-screen. GDH-TPI coupled enzyme counterscreen, NADH absorbance. inhibition, % at 4.8 µM. hit rate 1.2% among 360,000; in the data active = inhibition above about 30%;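 note: 0% = DMSO wells and 100% = wells lacking the enzyme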
# FBA Mtb inh: inhibits M. tuberculosis FBA enzyme. purified M. tuberculosis FBA, fluorescence read-out. inhibition, % at 1 µM. hit rate 2.3% among 360,000. AID 588726; in the data active = inhibition above about 27%;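 note: 0% = vehicle and 100% = reference inhibitor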
# Active calls of the source: *; x = not tested or not shown; + = active, no number. Rows were chosen to be rich in hits. Some 3.2% of all compounds tested hit in one or more screens of this group.
SMILES,TcdB GH inh,Y pestis TopoI,PrPC TRFRET,GDH-TPI inh,FBA Mtb inh
Cc1ccc(N/C=C2\C(=O)N(c3ccc(F)cc3F)C(c3cccnc3)S2(=O)=O)cc1 (stereo unspecified),1.7,-7.8,3.6,66.0*,3.3
Cc1ccc(C(=O)NCc2ccc3c(c2)OCO3)c(C)c1,0.7,1.4,0.3,4.1,152.6*
Cc1cccc(/C=N\Nc2cn[nH]c(=O)c2Cl)c1,-0.3,1.5,-10.9,43.7*,-2.9
COc1cccc(NC(=O)N2CC(=O)N3[C@H](CO)[C@@H](c4ccc(C#CCC5CCCC5)cc4)[C@H]3C2)c1,-0.5,x,x,x,x
Oc1ccc(C=Nc2ccccc2-c2nc3ccccc3[nH]2)c(O)c1,-1.6,-9.5,9.9,32.6*,166.1*
COc1ccc(/C=[N+](\[O-])C2N(c3ccccc3)C(=S)SC2(C)C)cc1OC (stereo unspecified),-1.0,-3.9,-7.2,32.4*,-1.5
C=CS(=O)(=O)c1ccc(Oc2ccc(S(=O)(=O)C=C)cc2)cc1,1.7,1.6,63.7*,-5.9,0.0
CCCNC(=O)Nc1ccc2c(c1)OC[C@H](C)N(Cc1cccnc1)C[C@H](C)[C@@H](OC)CN(C)C2=O,-0.1,x,x,x,x
O=C(CN1CCOCC1)NCC[C@H]1CC[C@H](NC(=O)c2ccccc2F)[C@@H](CO)O1,-1.2,x,x,x,x
CCOc1ccc(Nc2oc(-c3cccc(Cl)c3)nc2C#N)cc1,x,6.2,-0.3,9.9,0.4
CCN(CC)S(=O)(=O)c1ccc(N=Cc2c(C)c(C#N)c(=O)n(C)c2O)cc1,-0.2,1.6,1.0,37.8*,2.8
CCOc1ccc(/C=C/C(=O)N(CC)CC(=O)Nc2c(F)cccc2F)cc1OC,-1.7,-13.8,-1.5,31.9*,9.9
C[C@H](O)C#Cc1cnc2c(c1)C(=O)N([C@H](C)CO)C[C@H](C)[C@H](CN(C)CC1CCOCC1)O2,0.5,x,x,x,x
CCOC(=O)C(=Cc1c[nH]c2ccc(S(=O)(=O)N(C)C)cc12)C(=O)OCC,1.0,0.6,7.6,41.1*,5.5
COc1cc(/C=N/NC(=O)c2ccc3nc[nH]c3c2)ccc1O,2.7,-8.0,-4.8,59.5*,-0.5
Cc1cc(=O)oc2cc3c(cc12)CCCN3,2.7,-1.1,-1.1,16.5,+
COc1cc(/C=N/Nc2ccc(C(=O)O)cc2)cc(OC)c1OC,0.6,-3.4,1.1,41.2*,-1.2
CCCCCn1c(N)c(C(=O)NCc2cccs2)c2nc3ccccc3nc21,x,x,8.7,x,x
O=c1c2ccccc2nnn1CSc1ccc2c(c1)OCCO2,x,-1.0,-7.3,3.3,152.4*
CCN(CC)Cc1c(O)ccc2c(=O)c(-c3ccc4c(c3)OCCO4)coc12,x,-4.5,-1.0,31.2*,22.5
CO[C@@H]1CN(C)C(=O)c2cc(NS(C)(=O)=O)ccc2OC[C@@H](C)N(C(=O)C2CCCC2)C[C@@H]1C,0.0,x,x,x,x
COc1ccc(-c2c(C)c3ccc(O)cc3oc2=O)cc1OC,1.3,-0.6,-2.5,8.7,+
C[C@H](CO)N1C[C@H](C)[C@H](CN(C)C(=O)Nc2ccc(C(F)(F)F)cc2)Oc2ccc(NC(=O)Nc3ccc4c(c3)OCO4)cc2CC1=O,1.1,x,x,x,x
O=C(O)CCN1C(=O)c2ccc(NC(=O)CSCc3ccccc3)cc2C1=O,-1.2,-4.2,-0.2,6.1,6.2
O=C(/C=C/c1ccco1)NC(=S)Nc1ccc(C(=O)O)cc1,-0.8,-5.2,-12.8,0.7,-0.8
SMILES,TcdB GH inh,Y pestis TopoI,PrPC TRFRET,GDH-TPI inh,FBA Mtb inh
CCc1ccc(C(=O)NNc2cc(Cl)cc(Cl)c2)cc1,0.7,-2.7,13.5,5.2,0.5
CCOC(=O)C(=CNc1ccc(N2CCOCC2)cc1)C(=O)OCC,-0.8,-5.4,3.5,63.3*,-2.9
COCCNC(=O)C[C@@H]1C[C@@H]2c3cc(NC(=O)CC4CC4)ccc3O[C@@H]2[C@@H](CO)O1,1.3,x,x,x,x
CCOC(=O)CCc1c(C)c2ccc(OCC(=O)N3CCOCC3)c(C)c2oc1=O,1.2,-6.1,-4.9,23.9,145.8*
Cc1ccnc(N/C=C(/NC(=O)c2ccccc2)C(=O)NN)n1,-3.3,4.6,-7.9,16.4,1.9
O=C(COc1ccc2c(c1)oc(=O)c1ccccc12)N[C@@H](Cc1ccccc1)C(=O)O,-1.2,3.4,-3.0,8.8,115.5*
CCS(=O)(=O)Nc1ccc2c(c1)C(=O)N(C)C[C@H](OC)[C@H](C)CN(CC1CCCCC1)[C@@H](C)CO2,-0.9,x,x,x,x
Cc1ccc(S(=O)(=O)N(C)C[C@@H]2Oc3c(NC(=O)Nc4ccc(F)cc4)cccc3C(=O)N([C@H](C)CO)C[C@@H]2C)cc1,1.2,x,x,x,x
COc1cccc(NC(=O)N[C@@H]2CC[C@@H](CC(=O)NCc3ccccn3)O[C@H]2CO)c1,-1.9,x,x,x,x
CCOC(=O)CCc1c(C)c2ccc(OCc3nn[nH]n3)cc2oc1=O,x,4.3,4.9,-1.5,+
O=c1oc2cc(O)ccc2cc1-c1ccccc1,0.5,3.6,-5.6,11.6,+
O=C(CSc1nccc(=O)[nH]1)N1N=C2/C(=C/c3ccco3)CCCC2C1c1ccco1 (stereo unspecified),-1.1,10.1,-3.6,11.9,1.1
CO[C@@H]1CN(C)C(=O)c2ccc(NC(=O)Cc3ccccc3)cc2OC[C@@H](C)N(C(C)=O)C[C@@H]1C,-1.1,x,x,x,x
O=C(C[C@@H]1C=C[C@H](NC(=O)c2ccc(F)cc2)[C@H](CO)O1)NCCc1ccccc1,1.5,x,x,x,x
CCS(=O)(=O)N1CC(=O)N2[C@@H](CO)[C@H](c3ccc(-c4cccc(F)c4)cc3)[C@@H]2C1,-0.4,x,x,x,x
O=C(NCc1ccccc1Cl)[C@H]1CCCN1C(=O)[C@H]1CCCN1,0.0,x,-4.9,x,x
O=C(Nc1nc2cc3c(cc2s1)OCCO3)c1cccs1,0.6,-10.2,5.7,37.7*,3.8
COc1cccc(CNC(=O)C[C@@H]2CC[C@H](NC(=O)C3CCOCC3)[C@H](CO)O2)c1,0.3,x,x,x,x
CN(C)C=NC(=O)/C(C#N)=C1\CCc2ccccc2N1,x,2.6,7.5,55.6*,0.6
CN(C)CC(=O)N1CCCCN2[C@H](CO)[C@H](c3ccc(-c4cccnc4)cc3)[C@H]2C1,0.1,x,x,x,x
CCCc1nnc(NC(=O)c2oc3ccccc3c2COCC)s1,1.0,5.0,-1.2,21.7,-1.2
C[C@H](CO)N1C[C@H](C)[C@@H](CN(C)Cc2ccc(Cl)c(Cl)c2)OCCCC[C@H](C)Oc2ccc(NC(=O)Nc3ccc4c(c3)OCO4)cc2C1=O,0.1,x,x,x,x
CN(C)c1ccc(NC2=C([N+](=O)[O-])CS(=O)(=O)C2)cc1,x,-7.5,-3.1,34.2*,-2.1
Cc1ccc(S(=O)(=O)N(C)C)cc1NC(=O)c1cc(-c2ccco2)nc2ccccc12,x,14.1,x,9.6,44.9*
O=C(Nc1ccc2c(c1)OCCO2)c1cnc2n(c1=O)CCS2,-0.7,6.2,-1.8,31.0*,-1.4
